From PubChem BioAssay
Inconclusive results are not listed. Active and inactive are the calls of the source.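 How the source made its calls, unless noted: active means inhibition above the screen-wide mean plus 3 SD, about 51%; inactive means the rest.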

Key:
[1] = yeast TOR pathway RPL19A-GFP modulators, primary screen, cell-based, S. cerevisiae, multiplex flow cytometry (AID 1862; in the data active means percent of DMSO control GFP below about 86%;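 further: lower values mimic rapamycin by blocking the RPL19A rise seen in DMSO cells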); conditions: S. cerevisiae RPL19A-GFP strain, flow cytometry fluorescence, 3 h; at 10 µM; stronger effect = lower value
[2] = modulators of MEP2-GFP levels in yeast, primary screen, S. cerevisiae, multiplex flow cytometry (AID 1867;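 active means GFP response, as percent of the DMSO control, above the screen-wide mean plus 3 SD, about 139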;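 further: median GFP channel fluorescence of barcode-gated MEP2-GFP cells measured by flow cytometry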); conditions: S. cerevisiae MEP2-GFP strain, 3 h, at 10 µM, stronger effect = higher value, 100% means same as DMSO wells
[3] = modulators of CIT2-GFP expression in yeast, primary screen, S. cerevisiae, GFP fusion, multiplex flow cytometry (AID 1870;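 active means percent response above a set limit, the screen-wide mean plus 3 SD, cut at about 130% in these data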;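 further: barcoded CIT2-GFP strain pooled with four other GFP strains with rapamycin as positive control; median GFP fluorescence per well over plate mean of DMSO wells so 100% = DMSO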); conditions: 3 h, at 10 µM, stronger effect = higher value
[4] = modulators of LAP4-GFP expression in yeast, primary screen, S. cerevisiae, multiplex flow cytometry (AID 1873;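 active means GFP signal, as percent of the solvent control, above the screen mean plus 3 SD, about 149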); conditions: 3 h, at 10 µM, stronger effect = higher value
[5] = modulators of AGP1-GFP expression in yeast TOR pathway, primary screen, cell-based, multiplex flow cytometry, S. cerevisiae (AID 1887;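 active means GFP signal above the screen-wide mean plus 3 SD, that is over about 124.5% of the solvent control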;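 further: AGP1-GFP fusion strain of S. cerevisiae within a five-strain barcoded multiplex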); conditions: 3 h, at 10 µM, stronger effect = higher value
[6] = inhibitors of CD8+ T cell-vesicle binding, pilot screen, LFA-1/ICAM-1 modulator project, MLPCN validation set, flow cytometry (AID 2523;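 active means response below a set limit, under 55% cells CD8-positive and vesicle-bound, and CD8 cells' 90th-percentile brightness under 279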;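 on vesicle binding response: mean PE anti-B7-1 fluorescence of CD8+ cells relative to row control; 100% = QL9-loaded vesicles with DMSO vehicle in the same plate row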); conditions: 2C mouse CD8+ T cells, at 7 µM, stronger effect = lower value; double positive events: measured here: CD8+/vesicle+ event percentage
[7] = target: Integrin beta-1 (Homo sapiens) + Integrin alpha-4 (Homo sapiens) (UniProt P13612+P05556); experiment: inhibition of HUTS-21 binding to VLA-4, pilot screen, VLA-4 allosteric modulator project, U937 cells, HUTS-21 mAb, flow cytometry, validation set (AID 2674;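 active means inhibition above 50%, about 3 SD of the validation set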;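 further: antibody binding induced by the VLA-4 ligand LDV present at three times its Kd; 0% = LDV ligand with antibody and no compound and 100% = antibody without LDV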); conditions: HUTS-21 LIBS mAb binding, at 6.7 µM, stronger effect = higher value, binding induced by LDV ligand
[8] = superoxide lowering in aged yeast cells, pilot screen, validation compound set (AID 2706;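 active means superoxide response below 65% of plate, a cut near 3 SD across the whole screen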;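 further: yeast exposed to compound for one week at 30 degrees C before staining; 100% = mean of all compound wells on the same plate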); conditions: S. cerevisiae aging, superoxide DHE fluorescence; at 10 µM; stronger effect = lower value
[9] = target: Beta-adrenergic receptor kinase 1 (Homo sapiens) (UniProt P25098); experiment: GRK2 binders displacing RNA aptamer, biochemical, validation, human GRK2, bead flow cytometry (AID 488806;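 active means aptamer binding inhibition above 30%, about 3 SD of noise from non-fluorescent compounds; inactive means inhibition at or below 30%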); conditions: bead-bound GRK2, FAM-aptamer displacement, at 10 µM, stronger effect = higher value
[10] = target: Beta-2 adrenergic receptor (Homo sapiens) (UniProt P07550); experiment: beta2AR agonists driving receptor internalization, pilot screen, cell-based, FAP fluorogen, flow cytometry, validation set (AID 504459;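 active means percent response above 42, roughly 3 SD of non-fluorescent test compounds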;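 further: agonist-driven loss of surface beta2AR via internalization measured by FAP dye flow cytometry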); conditions: Am2.2-beta2AR cells, FAP surface receptor flow cytometry; at 10 µM; stronger effect = higher value
[11] = target: AP-2 complex subunit beta (Homo sapiens) (UniProt P63010); experiment: inhibitors of arrestin peptide binding to AP2, pilot screen, biochemical, validation set, GST-AP2 beads, flow cytometry (AID 504541;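 active means inhibition above 54%, about 3 SD of non-fluorescent compounds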;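 further: AP2 carries R879A mutation and is captured from E. coli lysate; bead-bound FITC arrestin peptide fluorescence measuring arrestin peptide binding to AP2; 0% = DMSO wells and 100% = excess unlabeled arrestin peptide control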); conditions: FITC arrestin peptide, at 10 µM, stronger effect = higher value, AP2 beta2 appendage fragment, R879A mutant
[12] = yeast V-ATPase proton transport modulators, S. cerevisiae, pHLuorin, HTS validation (AID 504600; in the data active means response above about 15%;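 further: plate controls were DMSO for no effect and reference compound for full effect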); conditions: S. cerevisiae pHLuorin cytosolic pH, at 10 µM, stronger effect = higher value
[13] = system: anti-desmoglein-3 scFv antibody binding to human DSG3; experiment: inhibitors of anti-DSG3 scFv binding to DSG3, pilot screen, biochemical, validation compound set, bead-based, flow cytometry (AID 588368;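 active means binding below the plate cutoff, the plate median minus 3 SD, with a reading above zero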;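 further: signal is the median channel fluorescence of bead-bound GFP antibody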); conditions: Protein G beads, DSG3-Fc, scFv-GFP binding, at 10 µM, stronger effect = lower value
[14] = inhibitors of fungal efflux pumps CDR1, CDR2, MDR1, pilot screen, validation compound set, multiplex, phenotypic (AID 588506;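 active means efflux inhibition above 0.42, the validation set average plus 4 SD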;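 further: Nile Red retained in cells so higher fluorescence means more efflux inhibition; 0 = negative control wells and 1 = enniatin B 25 µM full block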); conditions: S. cerevisiae pump-expressing triplex, Nile Red efflux flow cytometry; at 10 µM; stronger effect = higher value; the pumps come from Candida albicans
[15] = target: ATP-binding cassette sub-family B member 6 (Homo sapiens) (UniProt Q9NP58); experiment: ABCB6 transporter inhibitors, pilot screen, K562-ABCB6 cells, flow cytometry, validation set (AID 588550); conditions: K562-ABCB6 porphyrin accumulation, 1 h, at 10 µM, stronger effect = higher value;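 further: 0% = DMSO wells and 100% = benzethonium chloride 70 µM positive control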
[16] = promoters of myeloid differentiation in arrested cells, primary screen, cell-based, GFP/MAC1 double positive, flow cytometry, validation set (AID 588685;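 active means differentiation response of at least 50%, scaled between solvent and reference control, from cells with both markers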;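 further: compound exposure lasts four days before antibody staining and flow analysis; 0% = DMSO wells and 100% = 5 µM fulvestrant positive control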); conditions: ER-HoxA9 marrow cells, stronger effect = higher value, normalized: vehicle 0, fulvestrant 100

Sequence of ATP-binding cassette sub-family B member 6 (Homo sapiens) (Q9NP58 whole entry, looked up): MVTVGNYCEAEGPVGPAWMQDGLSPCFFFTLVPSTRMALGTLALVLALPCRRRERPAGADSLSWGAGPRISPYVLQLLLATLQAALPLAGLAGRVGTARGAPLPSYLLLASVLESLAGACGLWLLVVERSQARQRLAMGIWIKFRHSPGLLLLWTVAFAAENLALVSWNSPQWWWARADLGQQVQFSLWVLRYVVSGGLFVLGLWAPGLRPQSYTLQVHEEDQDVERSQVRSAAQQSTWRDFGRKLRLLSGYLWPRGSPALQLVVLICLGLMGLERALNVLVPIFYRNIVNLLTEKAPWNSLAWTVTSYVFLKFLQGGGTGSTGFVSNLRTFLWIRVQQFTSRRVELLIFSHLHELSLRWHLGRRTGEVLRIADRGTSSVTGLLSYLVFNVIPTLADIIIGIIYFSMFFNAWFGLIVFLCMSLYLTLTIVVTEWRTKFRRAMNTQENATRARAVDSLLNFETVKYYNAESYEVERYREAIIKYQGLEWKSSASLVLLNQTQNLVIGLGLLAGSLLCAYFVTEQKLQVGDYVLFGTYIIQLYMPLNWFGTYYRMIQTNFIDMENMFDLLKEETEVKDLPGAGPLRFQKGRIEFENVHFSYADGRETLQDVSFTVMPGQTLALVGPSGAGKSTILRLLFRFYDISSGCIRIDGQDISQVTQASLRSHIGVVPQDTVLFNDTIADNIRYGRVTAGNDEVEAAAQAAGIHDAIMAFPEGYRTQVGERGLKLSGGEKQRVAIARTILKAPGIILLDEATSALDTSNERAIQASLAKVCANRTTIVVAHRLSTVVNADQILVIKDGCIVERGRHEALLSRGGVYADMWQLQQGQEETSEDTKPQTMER
Sequence of AP-2 complex subunit beta (Homo sapiens) (P63010 whole entry, looked up, the tested form may be a part, one chain of several): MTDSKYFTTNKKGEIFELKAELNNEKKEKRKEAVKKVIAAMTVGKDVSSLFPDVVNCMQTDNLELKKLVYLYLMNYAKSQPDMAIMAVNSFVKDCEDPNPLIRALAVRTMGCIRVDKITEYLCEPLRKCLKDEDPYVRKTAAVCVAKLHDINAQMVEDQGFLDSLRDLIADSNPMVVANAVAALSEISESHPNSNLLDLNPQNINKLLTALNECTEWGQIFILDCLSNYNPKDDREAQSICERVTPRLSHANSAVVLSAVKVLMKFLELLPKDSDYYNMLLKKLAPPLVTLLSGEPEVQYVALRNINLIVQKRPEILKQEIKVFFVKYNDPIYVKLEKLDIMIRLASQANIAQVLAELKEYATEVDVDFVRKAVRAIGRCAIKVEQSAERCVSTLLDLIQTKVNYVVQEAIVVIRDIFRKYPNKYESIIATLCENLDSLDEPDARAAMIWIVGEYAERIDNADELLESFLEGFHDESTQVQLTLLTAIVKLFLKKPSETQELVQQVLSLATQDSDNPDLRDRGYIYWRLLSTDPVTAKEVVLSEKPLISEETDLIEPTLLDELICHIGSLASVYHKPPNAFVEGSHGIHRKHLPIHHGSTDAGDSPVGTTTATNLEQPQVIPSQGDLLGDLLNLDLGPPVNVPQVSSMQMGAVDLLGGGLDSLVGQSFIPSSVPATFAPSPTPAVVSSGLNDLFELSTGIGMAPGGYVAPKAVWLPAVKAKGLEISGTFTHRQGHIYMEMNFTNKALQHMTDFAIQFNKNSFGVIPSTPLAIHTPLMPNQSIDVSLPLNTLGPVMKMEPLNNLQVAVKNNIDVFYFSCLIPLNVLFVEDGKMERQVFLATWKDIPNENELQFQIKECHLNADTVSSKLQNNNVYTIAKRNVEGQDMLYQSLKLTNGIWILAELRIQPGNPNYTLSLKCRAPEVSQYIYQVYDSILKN
Sequence of Integrin beta-1 (Homo sapiens) + Integrin alpha-4 (Homo sapiens) (P05556 whole entry, looked up): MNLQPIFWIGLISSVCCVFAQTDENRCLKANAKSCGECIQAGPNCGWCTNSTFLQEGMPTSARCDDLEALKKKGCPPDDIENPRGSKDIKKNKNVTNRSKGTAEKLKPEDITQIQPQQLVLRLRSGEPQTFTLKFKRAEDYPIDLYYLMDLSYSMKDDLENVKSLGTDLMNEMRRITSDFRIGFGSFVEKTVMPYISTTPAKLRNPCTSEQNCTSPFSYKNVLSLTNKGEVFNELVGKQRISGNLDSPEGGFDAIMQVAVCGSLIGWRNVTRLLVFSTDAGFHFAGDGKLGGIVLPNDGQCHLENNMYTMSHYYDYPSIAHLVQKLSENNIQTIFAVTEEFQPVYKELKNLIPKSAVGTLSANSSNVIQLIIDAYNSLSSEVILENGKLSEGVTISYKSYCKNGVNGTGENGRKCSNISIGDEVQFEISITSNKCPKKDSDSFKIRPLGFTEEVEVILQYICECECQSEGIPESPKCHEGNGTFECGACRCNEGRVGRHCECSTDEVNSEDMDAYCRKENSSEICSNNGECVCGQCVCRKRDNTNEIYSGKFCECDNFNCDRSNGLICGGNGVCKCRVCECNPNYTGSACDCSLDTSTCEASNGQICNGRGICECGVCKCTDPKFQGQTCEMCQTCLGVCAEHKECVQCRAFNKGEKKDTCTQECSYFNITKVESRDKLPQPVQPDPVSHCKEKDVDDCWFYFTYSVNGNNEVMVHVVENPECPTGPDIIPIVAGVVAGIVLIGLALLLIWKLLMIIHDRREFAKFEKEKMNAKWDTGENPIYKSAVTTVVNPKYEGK
Sequence of Integrin beta-1 (Homo sapiens) + Integrin alpha-4 (Homo sapiens) (P13612 whole entry, looked up): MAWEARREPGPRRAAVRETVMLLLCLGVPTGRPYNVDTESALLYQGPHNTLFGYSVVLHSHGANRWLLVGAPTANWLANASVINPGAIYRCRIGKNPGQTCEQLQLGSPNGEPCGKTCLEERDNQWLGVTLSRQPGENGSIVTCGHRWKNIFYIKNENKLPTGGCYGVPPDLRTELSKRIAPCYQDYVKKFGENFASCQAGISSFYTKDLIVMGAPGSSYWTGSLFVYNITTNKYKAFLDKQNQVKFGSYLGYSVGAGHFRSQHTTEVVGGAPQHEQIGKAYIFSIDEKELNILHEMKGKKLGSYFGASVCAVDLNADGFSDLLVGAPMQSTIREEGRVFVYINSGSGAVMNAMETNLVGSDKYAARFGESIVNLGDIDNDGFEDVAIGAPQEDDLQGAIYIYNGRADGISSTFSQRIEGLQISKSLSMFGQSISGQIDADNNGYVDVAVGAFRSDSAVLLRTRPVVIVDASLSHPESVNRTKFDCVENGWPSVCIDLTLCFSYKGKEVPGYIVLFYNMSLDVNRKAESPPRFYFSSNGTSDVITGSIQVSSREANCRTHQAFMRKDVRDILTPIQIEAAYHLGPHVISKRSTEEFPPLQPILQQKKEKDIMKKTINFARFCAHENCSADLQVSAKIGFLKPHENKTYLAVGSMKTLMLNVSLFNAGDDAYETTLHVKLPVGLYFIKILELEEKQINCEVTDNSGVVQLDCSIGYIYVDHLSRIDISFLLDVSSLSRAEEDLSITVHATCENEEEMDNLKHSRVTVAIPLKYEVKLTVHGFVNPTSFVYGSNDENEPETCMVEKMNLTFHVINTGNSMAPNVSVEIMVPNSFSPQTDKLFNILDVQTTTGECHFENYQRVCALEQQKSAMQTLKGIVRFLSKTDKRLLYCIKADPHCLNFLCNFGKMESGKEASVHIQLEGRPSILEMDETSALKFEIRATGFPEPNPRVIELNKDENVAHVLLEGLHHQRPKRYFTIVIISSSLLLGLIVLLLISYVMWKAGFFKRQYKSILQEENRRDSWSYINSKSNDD
Sequence of Beta-2 adrenergic receptor (Homo sapiens) (P07550 whole entry, looked up): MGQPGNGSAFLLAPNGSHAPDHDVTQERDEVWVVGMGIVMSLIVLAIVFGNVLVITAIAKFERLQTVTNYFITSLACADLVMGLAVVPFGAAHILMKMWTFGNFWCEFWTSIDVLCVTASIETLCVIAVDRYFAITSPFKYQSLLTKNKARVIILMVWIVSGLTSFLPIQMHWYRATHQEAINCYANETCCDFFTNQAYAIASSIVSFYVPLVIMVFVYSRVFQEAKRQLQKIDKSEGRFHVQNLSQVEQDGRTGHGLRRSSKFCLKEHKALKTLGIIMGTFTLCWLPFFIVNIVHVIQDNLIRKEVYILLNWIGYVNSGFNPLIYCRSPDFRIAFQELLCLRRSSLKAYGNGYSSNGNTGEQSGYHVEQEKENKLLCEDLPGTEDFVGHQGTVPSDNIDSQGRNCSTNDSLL
Sequence of Beta-adrenergic receptor kinase 1 (Homo sapiens) (P25098 whole entry, looked up): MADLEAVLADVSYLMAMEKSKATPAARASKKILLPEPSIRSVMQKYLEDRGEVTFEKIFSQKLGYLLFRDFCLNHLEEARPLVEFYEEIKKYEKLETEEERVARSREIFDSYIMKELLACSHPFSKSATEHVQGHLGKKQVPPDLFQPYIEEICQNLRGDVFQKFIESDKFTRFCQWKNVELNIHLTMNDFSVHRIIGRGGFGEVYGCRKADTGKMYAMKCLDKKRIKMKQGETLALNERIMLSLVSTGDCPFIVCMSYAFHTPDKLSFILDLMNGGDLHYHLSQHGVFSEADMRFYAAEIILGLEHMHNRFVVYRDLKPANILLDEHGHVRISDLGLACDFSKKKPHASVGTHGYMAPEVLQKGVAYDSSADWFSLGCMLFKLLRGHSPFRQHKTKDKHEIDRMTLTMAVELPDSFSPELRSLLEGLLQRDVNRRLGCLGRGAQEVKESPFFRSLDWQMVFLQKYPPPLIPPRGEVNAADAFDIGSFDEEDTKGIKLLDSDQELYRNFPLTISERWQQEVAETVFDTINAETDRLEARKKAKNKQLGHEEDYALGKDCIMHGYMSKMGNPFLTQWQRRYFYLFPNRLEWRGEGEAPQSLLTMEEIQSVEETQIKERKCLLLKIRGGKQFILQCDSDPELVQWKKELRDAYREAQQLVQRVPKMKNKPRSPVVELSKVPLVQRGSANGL

COc1cc(C2Nc3ccccc3NC3=C2C(=O)CC(c2ccc(OC)c(OC)c2)C3)ccc1O (stereo not given)
53.7%: double positive events [6]
inactive: percent of DMSO control GFP [1] 107% | GFP response vs DMSO [2] 95.2% | percent response of DMSO control [3] 117% | GFP response vs DMSO [4] 64.1% | GFP response, % of DMSO [5] 92.2% | vesicle binding response [6] 104% | inhibition [7] -3.16% | superoxide response (% of plate) [8] 107% | aptamer binding inhibition [9] 3% | response [10] 0.79% | inhibition [11] -8.83% | response [12] 1.04% | binding (% of control) [13] 98.4% | efflux inhibition (fraction of control) [14] -0.35 | inhibition [15] 11% | differentiation response [16] -18.4%

O=C1CCCN1C(=O)CCC(=O)N1CCCC1=O
62.6%: double positive events [6]
inactive: percent of DMSO control GFP [1] 107% | GFP response vs DMSO [2] 95.1% | percent response of DMSO control [3] 109% | GFP response vs DMSO [4] 87.4% | GFP response, % of DMSO [5] 106% | vesicle binding response [6] 235% | inhibition [7] -11.9% | superoxide response (% of plate) [8] 96.9% | aptamer binding inhibition [9] 0% | response [10] -7.65% | inhibition [11] -9.79% | response [12] -1.12% | binding (% of control) [13] 95.6% | efflux inhibition (fraction of control) [14] -0.1 | inhibition [15] -2% | differentiation response [16] 2.2%

OCCOCCN1CCN(C(c2ccccc2)c2ccc(Cl)cc2)CC1 (stereo not given)
66.8%: double positive events [6]
inactive: percent of DMSO control GFP [1] 90.4% | GFP response vs DMSO [2] 114% | percent response of DMSO control [3] 95.2% | GFP response vs DMSO [4] 77% | GFP response, % of DMSO [5] 93.8% | vesicle binding response [6] 218% | inhibition [7] -0.33% | superoxide response (% of plate) [8] 95% | aptamer binding inhibition [9] 1% | response [10] 3.36% | inhibition [11] 0.96% | response [12] 1.14% | binding (% of control) [13] 110% | efflux inhibition (fraction of control) [14] -0.38 | inhibition [15] 12% | differentiation response [16] -1.64%

O=C(Oc1ccccc1)Oc1ccc2c(c1)oc(=O)c1ccccc12
inactive: percent of DMSO control GFP [1] 96.3% | GFP response vs DMSO [2] 126% | percent response of DMSO control [3] 106% | GFP response vs DMSO [4] 90.2% | GFP response, % of DMSO [5] 102% | vesicle binding response [6] 230% | inhibition [7] -6.15% | superoxide response (% of plate) [8] 78.2% | aptamer binding inhibition [9] 2% | response [10] 4.41% | inhibition [11] 4.7% | response [12] 0.05% | binding (% of control) [13] 94.7% | efflux inhibition (fraction of control) [14] 0.34 | inhibition [15] 4% | differentiation response [16] 8.19%
60.1%: double positive events [6]

Cn1c(=O)[nH]c2nnc(-c3ccc(Cl)c(Cl)c3)nc2c1=O
inactive: percent of DMSO control GFP [1] 103% | GFP response vs DMSO [2] 102% | percent response of DMSO control [3] 105% | GFP response vs DMSO [4] 98% | GFP response, % of DMSO [5] 104% | vesicle binding response [6] 133% | inhibition [7] 2.93% | superoxide response (% of plate) [8] 73.3% | aptamer binding inhibition [9] 9% | response [10] 9.11% | inhibition [11] 5.98% | response [12] 0.72% | binding (% of control) [13] 101% | efflux inhibition (fraction of control) [14] -0.21 | inhibition [15] -7% | differentiation response [16] -13.3%
61.9%: double positive events [6]
